# Assay results: PMC7862700, “An all-to-all approach to the identification of sequence-specific readers for epigenetic DNA modifications on cytosine”
# How the values were obtained:
# Experiment in all cases: DAPPL (digital affinity profiling via proximity ligation, sequencing); 10 mM Tris-HCl pH 7.5, 50 mM NaCl, 1 mM DTT, 4% glycerol, room temperature, 30 min; GST-TFs on glutathione beads, 16-mer random dsDNA library, 0.1% formaldehyde crosslink after washing; high values mean tight binding
# FEV = target: T1, FEV (Homo sapiens, UniProt Q99581 1-238); conditions: protein: recombinant; tags: N-terminal GST; dsDNA, one strand shown
# T1 sequence: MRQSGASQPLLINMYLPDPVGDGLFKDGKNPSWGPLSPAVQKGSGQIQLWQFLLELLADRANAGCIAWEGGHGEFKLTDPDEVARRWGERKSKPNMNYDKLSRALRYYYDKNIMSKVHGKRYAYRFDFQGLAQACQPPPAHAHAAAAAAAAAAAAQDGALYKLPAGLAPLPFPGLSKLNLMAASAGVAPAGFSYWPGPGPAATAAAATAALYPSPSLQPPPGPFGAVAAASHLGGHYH
# Method in brief: (§1)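 Each value of binding signal is a hexamer's read frequency for a factor divided by the same hexamer's frequency in the tag-only sample. Barcoded, bead-captured GST fusions of human transcription factors made in yeast were pooled with that sample and incubated with 200 nmole of a random double-stranded 16-mer DNA library in Tris/NaCl/DTT/glycerol buffer at room temperature for 30 min. Washing, 0.1% formaldehyde crosslinking, proximity ligation, PCR and Illumina NextSeq500 sequencing followed.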
# ETV5 = ETV5 (Homo sapiens, UniProt P41161 1-510); conditions: protein: recombinant; tags: N-terminal GST; dsDNA, one strand shown
# Method in brief: as §1
# HSF1 = HSF1 (Homo sapiens, UniProt Q00613 1-529); conditions: protein: recombinant; tags: N-terminal GST; chain copies: 3; dsDNA, one strand shown
# Method in brief: as §1
# SPIC = target: T2, SPIC (Homo sapiens, UniProt Q8N5J4 1-248); conditions: protein: recombinant; tags: N-terminal GST; dsDNA, one strand shown
# T2 sequence: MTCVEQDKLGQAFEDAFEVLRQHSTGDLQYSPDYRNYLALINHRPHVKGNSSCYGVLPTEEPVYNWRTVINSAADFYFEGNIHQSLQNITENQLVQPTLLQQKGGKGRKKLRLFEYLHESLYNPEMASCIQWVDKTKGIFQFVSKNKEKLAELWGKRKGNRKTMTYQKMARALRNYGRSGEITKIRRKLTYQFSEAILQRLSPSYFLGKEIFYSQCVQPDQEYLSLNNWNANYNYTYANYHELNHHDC
# Method in brief: as §1
# ELF4 = ELF4 (Homo sapiens, UniProt Q99607 1-663); conditions: protein: recombinant; tags: N-terminal GST; dsDNA, one strand shown
# Method in brief: as §1
# ELK4 = target: T3, ELK4 (Homo sapiens, UniProt P28324-2 1-405); conditions: protein: recombinant; tags: N-terminal GST; dsDNA, one strand shown
# T3 sequence: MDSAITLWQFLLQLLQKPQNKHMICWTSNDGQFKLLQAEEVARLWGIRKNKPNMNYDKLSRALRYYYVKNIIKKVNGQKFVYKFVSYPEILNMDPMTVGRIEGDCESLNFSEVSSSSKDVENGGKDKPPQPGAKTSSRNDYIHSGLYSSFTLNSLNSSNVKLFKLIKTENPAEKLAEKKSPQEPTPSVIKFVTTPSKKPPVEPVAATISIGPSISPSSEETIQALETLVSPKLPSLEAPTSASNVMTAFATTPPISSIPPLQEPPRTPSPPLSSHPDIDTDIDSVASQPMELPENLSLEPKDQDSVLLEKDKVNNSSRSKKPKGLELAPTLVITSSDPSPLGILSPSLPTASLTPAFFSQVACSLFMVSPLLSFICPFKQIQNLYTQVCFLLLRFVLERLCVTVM
# Method in brief: as §1
# ETV2 = target: T4, ETV2 (Homo sapiens, UniProt O00321 1-342); conditions: protein: recombinant; tags: N-terminal GST; dsDNA, one strand shown
# T4 sequence: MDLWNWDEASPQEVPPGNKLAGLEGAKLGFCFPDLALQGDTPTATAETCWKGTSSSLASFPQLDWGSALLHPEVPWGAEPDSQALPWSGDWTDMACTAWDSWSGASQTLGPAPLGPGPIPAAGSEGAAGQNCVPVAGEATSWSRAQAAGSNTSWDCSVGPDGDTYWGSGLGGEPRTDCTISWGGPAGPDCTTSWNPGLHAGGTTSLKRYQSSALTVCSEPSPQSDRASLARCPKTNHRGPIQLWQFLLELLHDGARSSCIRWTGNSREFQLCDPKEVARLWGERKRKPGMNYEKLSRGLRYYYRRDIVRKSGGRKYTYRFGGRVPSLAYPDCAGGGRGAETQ
# Method in brief: as §1
# ELF3 = target: T5, ELF3 (Homo sapiens, UniProt P78545 1-371); conditions: protein: recombinant; tags: N-terminal GST; dsDNA, one strand shown
# T5 sequence: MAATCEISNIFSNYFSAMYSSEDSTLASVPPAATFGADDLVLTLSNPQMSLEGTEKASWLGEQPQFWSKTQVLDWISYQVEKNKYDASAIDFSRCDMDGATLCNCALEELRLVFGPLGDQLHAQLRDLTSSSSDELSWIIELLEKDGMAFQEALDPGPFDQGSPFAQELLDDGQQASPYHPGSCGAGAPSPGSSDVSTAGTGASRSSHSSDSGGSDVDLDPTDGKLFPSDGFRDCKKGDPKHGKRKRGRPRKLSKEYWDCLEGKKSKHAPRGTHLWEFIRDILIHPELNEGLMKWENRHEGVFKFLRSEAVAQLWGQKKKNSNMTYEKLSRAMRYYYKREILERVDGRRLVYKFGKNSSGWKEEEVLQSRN
# Method in brief: as §1
# CRX = CRX (Homo sapiens, UniProt O43186 1-299); conditions: protein: recombinant; tags: N-terminal GST; dsDNA, one strand shown
# Method in brief: as §1
# ETV1 = ETV1 (Homo sapiens, UniProt P50549 1-477); conditions: protein: recombinant; tags: N-terminal GST; dsDNA, one strand shown
# Method in brief: as §1
# ERF = target: T6, ERF (Homo sapiens, UniProt P50548 1-548); conditions: protein: recombinant; tags: N-terminal GST; dsDNA, one strand shown
# T6 sequence: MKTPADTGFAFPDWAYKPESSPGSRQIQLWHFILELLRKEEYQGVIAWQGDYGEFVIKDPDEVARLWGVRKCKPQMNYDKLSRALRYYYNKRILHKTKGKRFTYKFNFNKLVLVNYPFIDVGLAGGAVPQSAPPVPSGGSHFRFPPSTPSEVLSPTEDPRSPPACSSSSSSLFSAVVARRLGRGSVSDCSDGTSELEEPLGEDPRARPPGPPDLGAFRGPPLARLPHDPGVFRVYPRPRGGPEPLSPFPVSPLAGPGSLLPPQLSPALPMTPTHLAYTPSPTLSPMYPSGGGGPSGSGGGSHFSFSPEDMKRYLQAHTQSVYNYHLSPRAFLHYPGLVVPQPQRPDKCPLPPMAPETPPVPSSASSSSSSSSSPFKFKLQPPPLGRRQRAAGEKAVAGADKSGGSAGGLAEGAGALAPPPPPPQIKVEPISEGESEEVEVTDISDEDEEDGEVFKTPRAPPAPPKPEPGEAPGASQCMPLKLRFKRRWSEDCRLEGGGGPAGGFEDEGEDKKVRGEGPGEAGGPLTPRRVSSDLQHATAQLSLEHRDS
# Method in brief: as §1
# ETV3L = target: T7, ETV3L (Homo sapiens, UniProt Q6ZN32 1-361); conditions: protein: recombinant; tags: N-terminal GST; dsDNA, one strand shown
# T7 sequence: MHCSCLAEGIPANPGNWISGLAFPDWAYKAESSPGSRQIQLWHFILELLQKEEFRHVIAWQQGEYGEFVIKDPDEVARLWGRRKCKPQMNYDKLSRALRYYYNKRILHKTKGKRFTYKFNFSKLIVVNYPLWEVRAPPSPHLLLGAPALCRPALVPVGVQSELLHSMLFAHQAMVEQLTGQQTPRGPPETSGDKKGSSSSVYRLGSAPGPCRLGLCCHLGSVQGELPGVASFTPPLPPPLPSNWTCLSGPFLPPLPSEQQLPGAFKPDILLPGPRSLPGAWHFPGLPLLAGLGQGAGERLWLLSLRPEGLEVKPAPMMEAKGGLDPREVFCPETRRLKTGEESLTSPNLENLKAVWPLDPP
# Method in brief: as §1
# ETS2 = target: T8, ETS2 (Homo sapiens, UniProt P15036 1-469); conditions: protein: recombinant; tags: N-terminal GST; dsDNA, one strand shown
# T8 sequence: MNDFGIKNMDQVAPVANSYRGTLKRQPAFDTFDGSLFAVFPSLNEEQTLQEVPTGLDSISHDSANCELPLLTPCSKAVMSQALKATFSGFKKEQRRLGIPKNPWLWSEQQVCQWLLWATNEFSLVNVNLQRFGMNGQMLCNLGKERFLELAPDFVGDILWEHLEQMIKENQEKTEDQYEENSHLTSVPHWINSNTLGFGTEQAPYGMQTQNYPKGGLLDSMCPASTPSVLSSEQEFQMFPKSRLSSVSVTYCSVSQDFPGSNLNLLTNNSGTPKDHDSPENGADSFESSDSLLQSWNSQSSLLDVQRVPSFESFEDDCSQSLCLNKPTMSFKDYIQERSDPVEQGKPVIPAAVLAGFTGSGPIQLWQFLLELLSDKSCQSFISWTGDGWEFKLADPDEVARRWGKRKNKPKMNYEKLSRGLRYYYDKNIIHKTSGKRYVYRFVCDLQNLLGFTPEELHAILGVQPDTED
# Method in brief: as §1
# SPDEF = target: T9, SPDEF (Homo sapiens, UniProt O95238 1-335); conditions: protein: recombinant; tags: N-terminal GST; dsDNA, one strand shown
# T9 sequence: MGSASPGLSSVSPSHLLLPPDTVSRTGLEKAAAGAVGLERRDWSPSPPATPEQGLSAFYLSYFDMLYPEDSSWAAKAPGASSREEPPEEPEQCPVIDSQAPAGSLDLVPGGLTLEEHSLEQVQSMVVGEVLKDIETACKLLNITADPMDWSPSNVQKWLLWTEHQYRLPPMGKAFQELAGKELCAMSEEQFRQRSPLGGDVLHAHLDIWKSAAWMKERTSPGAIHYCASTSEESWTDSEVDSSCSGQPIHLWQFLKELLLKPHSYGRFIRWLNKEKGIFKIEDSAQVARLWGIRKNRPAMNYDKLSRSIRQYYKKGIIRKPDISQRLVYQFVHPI
# Method in brief: as §1
# ETV7 = target: T10, ETV7 (Homo sapiens, UniProt Q9Y603 1-341); conditions: protein: recombinant; tags: N-terminal GST; dsDNA, one strand shown
# T10 sequence: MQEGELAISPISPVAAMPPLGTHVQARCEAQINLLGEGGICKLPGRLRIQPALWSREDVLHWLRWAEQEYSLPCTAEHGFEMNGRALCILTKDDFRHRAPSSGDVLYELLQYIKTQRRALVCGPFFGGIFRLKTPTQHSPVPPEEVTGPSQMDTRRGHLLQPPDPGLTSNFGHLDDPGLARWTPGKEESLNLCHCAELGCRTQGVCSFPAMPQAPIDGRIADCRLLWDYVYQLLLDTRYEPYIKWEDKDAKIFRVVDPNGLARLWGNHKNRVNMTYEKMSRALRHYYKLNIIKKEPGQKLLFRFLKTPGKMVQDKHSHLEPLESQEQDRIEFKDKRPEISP
# Method in brief: as §1
# ELF5 = target: T11, ELF5 (Homo sapiens, UniProt Q9UKW6-2 1-255); conditions: protein: recombinant; tags: N-terminal GST; dsDNA, one strand shown
# T11 sequence: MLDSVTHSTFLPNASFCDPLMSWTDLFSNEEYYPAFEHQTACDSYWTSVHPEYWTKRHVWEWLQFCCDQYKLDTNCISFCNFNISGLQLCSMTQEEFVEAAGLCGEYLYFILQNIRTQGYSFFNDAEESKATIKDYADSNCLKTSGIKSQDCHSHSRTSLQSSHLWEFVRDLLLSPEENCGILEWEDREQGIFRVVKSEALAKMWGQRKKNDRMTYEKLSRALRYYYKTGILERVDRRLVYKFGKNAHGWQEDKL
# Method in brief: as §1
# ETV3 = target: T12, ETV3 (Homo sapiens, UniProt P41162-2 1-143); conditions: protein: recombinant; tags: N-terminal GST; dsDNA, one strand shown
# T12 sequence: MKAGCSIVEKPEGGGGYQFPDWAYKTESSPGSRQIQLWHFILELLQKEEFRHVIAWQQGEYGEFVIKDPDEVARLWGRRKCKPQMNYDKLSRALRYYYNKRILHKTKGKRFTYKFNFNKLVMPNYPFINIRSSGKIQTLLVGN
# Method in brief: as §1
# ETV6 = ETV6 (Homo sapiens, UniProt P41212 1-452); conditions: protein: recombinant; tags: N-terminal GST; dsDNA, one strand shown
# Method in brief: as §1
# Sequence of ETV1 (P50549 whole entry): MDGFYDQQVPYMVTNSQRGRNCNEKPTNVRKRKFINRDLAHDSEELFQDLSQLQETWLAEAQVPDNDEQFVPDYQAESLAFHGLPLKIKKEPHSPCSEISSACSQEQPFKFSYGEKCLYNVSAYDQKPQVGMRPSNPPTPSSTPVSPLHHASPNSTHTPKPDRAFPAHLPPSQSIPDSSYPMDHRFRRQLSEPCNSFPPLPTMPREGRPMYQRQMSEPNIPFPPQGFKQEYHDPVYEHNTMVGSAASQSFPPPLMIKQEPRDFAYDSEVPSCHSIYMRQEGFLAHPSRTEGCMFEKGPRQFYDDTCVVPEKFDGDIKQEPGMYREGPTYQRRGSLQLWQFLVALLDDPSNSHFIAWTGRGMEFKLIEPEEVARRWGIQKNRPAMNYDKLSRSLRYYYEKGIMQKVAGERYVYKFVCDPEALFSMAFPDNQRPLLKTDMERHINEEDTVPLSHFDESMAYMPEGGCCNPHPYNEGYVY
# Sequence of ETV5 (P41161 whole entry): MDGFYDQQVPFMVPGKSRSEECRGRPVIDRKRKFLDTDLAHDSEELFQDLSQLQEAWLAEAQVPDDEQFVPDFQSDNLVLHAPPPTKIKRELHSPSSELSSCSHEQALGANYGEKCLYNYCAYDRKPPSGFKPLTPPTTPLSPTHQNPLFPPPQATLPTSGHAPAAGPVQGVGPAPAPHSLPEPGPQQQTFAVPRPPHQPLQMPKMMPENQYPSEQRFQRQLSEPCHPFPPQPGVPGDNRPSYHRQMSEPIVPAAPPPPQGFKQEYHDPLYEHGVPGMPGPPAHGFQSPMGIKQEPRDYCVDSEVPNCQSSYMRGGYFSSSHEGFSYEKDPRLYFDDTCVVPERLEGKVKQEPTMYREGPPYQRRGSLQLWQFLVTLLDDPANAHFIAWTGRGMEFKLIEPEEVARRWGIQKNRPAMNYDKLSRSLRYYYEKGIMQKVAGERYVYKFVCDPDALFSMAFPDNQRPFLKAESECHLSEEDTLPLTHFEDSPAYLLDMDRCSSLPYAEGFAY
# Sequence of ELF4 (Q99607 whole entry): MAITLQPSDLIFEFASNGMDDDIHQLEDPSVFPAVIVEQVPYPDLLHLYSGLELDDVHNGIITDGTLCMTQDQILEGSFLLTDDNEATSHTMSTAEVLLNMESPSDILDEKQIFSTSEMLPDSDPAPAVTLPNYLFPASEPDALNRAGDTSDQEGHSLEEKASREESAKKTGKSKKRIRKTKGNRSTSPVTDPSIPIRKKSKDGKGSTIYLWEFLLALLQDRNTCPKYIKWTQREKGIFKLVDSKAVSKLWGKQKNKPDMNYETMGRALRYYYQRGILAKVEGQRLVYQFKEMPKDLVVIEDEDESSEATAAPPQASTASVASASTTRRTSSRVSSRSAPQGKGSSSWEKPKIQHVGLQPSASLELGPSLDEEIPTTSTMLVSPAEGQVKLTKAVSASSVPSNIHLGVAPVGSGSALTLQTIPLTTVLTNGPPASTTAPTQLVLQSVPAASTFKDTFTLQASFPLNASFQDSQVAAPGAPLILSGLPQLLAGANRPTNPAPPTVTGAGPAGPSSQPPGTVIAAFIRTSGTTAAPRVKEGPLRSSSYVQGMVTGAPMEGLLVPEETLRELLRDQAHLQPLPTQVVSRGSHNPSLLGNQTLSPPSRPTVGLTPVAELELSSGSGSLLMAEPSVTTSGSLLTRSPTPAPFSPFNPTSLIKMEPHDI
# Sequence of HSF1 (Q00613 whole entry): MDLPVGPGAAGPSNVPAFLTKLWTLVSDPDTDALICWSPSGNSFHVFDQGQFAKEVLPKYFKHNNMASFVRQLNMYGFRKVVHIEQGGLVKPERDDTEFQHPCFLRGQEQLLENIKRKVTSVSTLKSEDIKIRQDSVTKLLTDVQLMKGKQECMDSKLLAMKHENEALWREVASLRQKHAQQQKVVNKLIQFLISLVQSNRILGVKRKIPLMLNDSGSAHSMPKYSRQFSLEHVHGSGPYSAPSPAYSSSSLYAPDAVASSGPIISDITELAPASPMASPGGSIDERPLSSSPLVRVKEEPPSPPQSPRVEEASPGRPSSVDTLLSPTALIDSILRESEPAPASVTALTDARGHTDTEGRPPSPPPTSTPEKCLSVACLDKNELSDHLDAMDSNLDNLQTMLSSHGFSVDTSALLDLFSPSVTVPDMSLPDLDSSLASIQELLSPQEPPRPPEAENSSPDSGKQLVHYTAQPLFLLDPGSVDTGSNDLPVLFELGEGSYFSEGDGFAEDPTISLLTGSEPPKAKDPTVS
# Sequence of CRX (O43186 whole entry): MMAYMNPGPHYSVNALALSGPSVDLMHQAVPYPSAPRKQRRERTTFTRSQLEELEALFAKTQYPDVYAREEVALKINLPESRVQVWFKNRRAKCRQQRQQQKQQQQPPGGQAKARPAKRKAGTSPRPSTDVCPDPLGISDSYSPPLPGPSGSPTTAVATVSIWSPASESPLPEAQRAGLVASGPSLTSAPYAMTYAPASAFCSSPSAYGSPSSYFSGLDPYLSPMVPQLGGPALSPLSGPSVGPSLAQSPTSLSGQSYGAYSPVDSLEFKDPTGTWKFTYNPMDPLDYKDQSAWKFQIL
# Sequence of ETV6 (P41212 whole entry): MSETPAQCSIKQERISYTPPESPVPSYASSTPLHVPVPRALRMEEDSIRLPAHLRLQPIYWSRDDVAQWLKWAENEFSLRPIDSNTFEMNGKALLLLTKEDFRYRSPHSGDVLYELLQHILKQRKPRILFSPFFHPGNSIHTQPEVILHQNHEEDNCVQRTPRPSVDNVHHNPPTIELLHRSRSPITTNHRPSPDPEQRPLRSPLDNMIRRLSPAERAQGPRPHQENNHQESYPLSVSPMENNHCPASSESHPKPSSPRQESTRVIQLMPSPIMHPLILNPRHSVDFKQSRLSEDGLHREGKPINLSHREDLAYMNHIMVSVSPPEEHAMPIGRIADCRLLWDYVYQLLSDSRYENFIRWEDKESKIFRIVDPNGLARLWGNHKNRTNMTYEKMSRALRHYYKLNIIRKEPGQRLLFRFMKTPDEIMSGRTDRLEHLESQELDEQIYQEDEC
sequence,measurement,setting,value
CTGTAT,binding signal,FEV,"1.34 fold enrichment (6-mer frequency, TF over GST control)"
same,binding signal,ETV5,"1.35 fold enrichment (6-mer frequency, TF over GST control)"
same,binding signal,HSF1,"1.18 fold enrichment (6-mer frequency, TF over GST control)"
same,binding signal,SPIC,"1.51 fold enrichment (6-mer frequency, TF over GST control)"
same,binding signal,ELF4,"1.22 fold enrichment (6-mer frequency, TF over GST control)"
same,binding signal,ELK4,"1.29 fold enrichment (6-mer frequency, TF over GST control)"
same,binding signal,ETV2,"1.25 fold enrichment (6-mer frequency, TF over GST control)"
same,binding signal,ELF3,"1.13 fold enrichment (6-mer frequency, TF over GST control)"
same,binding signal,CRX,"1.17 fold enrichment (6-mer frequency, TF over GST control)"
same,binding signal,ETV1,"1.39 fold enrichment (6-mer frequency, TF over GST control)"
same,binding signal,ERF,"1.29 fold enrichment (6-mer frequency, TF over GST control)"
same,binding signal,ETV3L,"1.24 fold enrichment (6-mer frequency, TF over GST control)"
same,binding signal,ETS2,"1.22 fold enrichment (6-mer frequency, TF over GST control)"
same,binding signal,SPDEF,"1.44 fold enrichment (6-mer frequency, TF over GST control)"
same,binding signal,ETV7,"1.25 fold enrichment (6-mer frequency, TF over GST control)"
same,binding signal,ELF5,"1.34 fold enrichment (6-mer frequency, TF over GST control)"
same,binding signal,ETV3,"1.32 fold enrichment (6-mer frequency, TF over GST control)"
same,binding signal,ETV6,"1.31 fold enrichment (6-mer frequency, TF over GST control)"
